Bioassay records from PubChem.
aSyn UTR inh: MLPCN primary screen, SNCA 5' untranslated region. alpha-synuclein 5'UTR reporter, inhibitor activity. inhibition, % (tested at 7.5 µM). 300,000 tested, 0.82% active. AID 1813; in the data active = inhibition above about 60%;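 also: H4 neuroglioblastoma cells stably carrying SNCA 5'UTR luciferase fusion; 0% = DMSO wells and 100% = positive control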
KLF5 inhibitor: kruppel-like factor 5 inhibition; 290,000 tested, 0.23% active; inhibition, % at 5 µM; DLD-1 KLF5 promoter-luciferase reporter, luminescence;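 active = inhibition above a per-plate limit of that plate's mean compound inhibition plus 3 SD, cut at about 60% in these data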;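 also: 0% = DMSO wells and 100% = LY294002 at 200 µM; higher means less KLF5 promoter-driven luciferase light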
APP transl inh: APP translation inhibition | SH-SY5Y APP 5'UTR-luciferase reporter, luminescence | inhibition, % at 2 µM | 190,000 tested, 0.82% active | AID 1285;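 active = inhibition above a set limit, derived from the sample mean plus 3 SD, cut at about 45% in these data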
IEC-6 cytotox: kills IEC-6 intestinal cells in KLF5 counter-screen. IEC-6 cytotoxicity, luminescence viability. inhibition, % at 5 µM. 290,000 tested, 0.78% active. AID 1825; in the data active = inhibition above about 22%;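 also: 0% = plate median of test compound wells and 100% = cytotoxic reference compound wells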
BaF3 tox: counter-screen for JAK2V617F inhibitors: parental Ba/F3 viability inhibitors. 220,000 tested, 1.1% active. AID 1486. CellTiter-Glo ATP luminescence. inhibition, % at 5.6 µM;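 active = inhibition above a per-campaign cutoff, the mean inhibition of all tested compounds plus 3 SD, cut at about 27% in these data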;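 also: 0% = DMSO wells and 100% = JAK Inhibitor I control wells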
Ba/F3 V617F tox: reduce viability of Ba/F3 cells dependent on JAK2V617F. AID 1446. Ba/F3 EpoR-JAK2V617F viability, ATP luminescence. 220,000 tested, 1.1% active. inhibition, % at 5.6 µM;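 active = inhibition above the campaign mean plus 3 SD over all tested compounds, cut at about 24% in these data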;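 also: cytokine-independent growth of Ba/F3 cells driven by EpoR plus mutant JAK2; 0% = DMSO-treated cells and 100% = JAK inhibitor I control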
BaF3 parental 2: reduces parental Ba/F3 viability, JAK2V617F counter-screen; CellTiter-Glo luminescence; cells kept alive by added IL-3; AID 1520; shares compounds with Ba/F3 V617F tox; inhibition, % at 5.6 µM; 580 tested, 31% active;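 active = cell growth inhibition above the hit limit set in the earlier mutant JAK2 cell screen, cut at about 27% in these data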;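 also: plate controls were DMSO-treated cells for no effect and JAK Inhibitor I control wells for full effect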
JAK2V617F conf: confirmation: loss of viability in JAK2V617F-dependent Ba/F3 cells; shares compounds with Ba/F3 V617F tox; Ba/F3 EpoR-JAK2V617F viability, CellTiter-Glo luminescence; inhibition, % at 5.6 µM; 580 tested, 66% active; AID 1521;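 active = mean inhibition above the hit cutoff derived in the earlier primary screen, cut at about 25% in these data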;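 also: 0% = DMSO-treated cells and 100% = JAK inhibitor I control wells; higher means lower luminescence from reduced cell ATP and viability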
Starred values were filed as active, the others as inactive. Hits are enriched below; roughly 2.2% of the tested compounds scored in any of these assays.

`O=c1[nH]c2ccc(N/C(=N/S(=O)(=O)c3ccccc3)c3ccccc3)cc2[nH]1` gave aSyn UTR inh 1, KLF5 inhibitor -25, APP transl inh 1, IEC-6 cytotox -4, BaF3 tox 3, Ba/F3 V617F tox 29*, BaF3 parental 2 -2 and JAK2V617F conf 1.
COc1ccccc1N1CCN(C(=O)CCC(=O)Nc2nnc(C(C)C)s2)CC1 was read as aSyn UTR inh 26, KLF5 inhibitor -28 and IEC-6 cytotox 1.
Screening O=[N+]([O-])c1ccccc1/C=N/Nc1nccnc1Cl returned aSyn UTR inh -184, KLF5 inhibitor -22, APP transl inh -67, IEC-6 cytotox 4, BaF3 tox 12 and Ba/F3 V617F tox 5.
`Cc1ccc(CCNS(=O)(=O)c2cc(Br)cnc2N)cc1` gave aSyn UTR inh -10, KLF5 inhibitor -19 and IEC-6 cytotox 1.
`Cc1ccc(NC(=O)CCn2c(=O)c3cccn3c3ccccc32)c(C)c1` gave aSyn UTR inh -18, KLF5 inhibitor -23 and IEC-6 cytotox -8.
NC(=O)c1ccccc1NC(=S)NC(=O)CCc1ccccc1 was read as aSyn UTR inh 11, KLF5 inhibitor 68*, APP transl inh 71*, IEC-6 cytotox 60*, BaF3 tox 7, Ba/F3 V617F tox 47*, BaF3 parental 2 18 and JAK2V617F conf 91*.
Screening COC(=O)COc1cccc2c(=O)n(CC(=O)NCc3ccc(F)cc3)ccc12 returned aSyn UTR inh -7, KLF5 inhibitor 29, APP transl inh 73*, IEC-6 cytotox 5, BaF3 tox 8, Ba/F3 V617F tox 74*, BaF3 parental 2 21 and JAK2V617F conf 86*.
CN1/C(=C\C(=O)C[n+]2cccc(C(N)=O)c2)C(C)(C)c2ccccc21 was read as aSyn UTR inh 12, KLF5 inhibitor -4, APP transl inh -12, IEC-6 cytotox -6, BaF3 tox 0 and Ba/F3 V617F tox -2.
Screening COc1ccc(OC)c(NC(=O)Cc2coc3ccc(C)cc23)c1 returned aSyn UTR inh 26, KLF5 inhibitor -24, APP transl inh 6, IEC-6 cytotox -2, BaF3 tox 5 and Ba/F3 V617F tox 2.
CN1CCc2c(sc3c2C(=O)NC(c2ccc(-c4ccc(Cl)cc4)o2)N3)C1 (configuration not stated) was read as aSyn UTR inh -5, KLF5 inhibitor -19, IEC-6 cytotox -2, BaF3 tox -6 and Ba/F3 V617F tox -1.
COc1ccc(C(=O)N2CCOC2CNC(=O)C(=O)NCc2ccc(Cl)cc2)cc1 (configuration not stated) was read as aSyn UTR inh 12, KLF5 inhibitor -6, APP transl inh -7, IEC-6 cytotox 0, BaF3 tox 63* and Ba/F3 V617F tox 1.
COc1ccc(NC(=O)CN(C)C(=O)CSCc2ccc(C)cc2)cc1 was read as aSyn UTR inh 19.
COc1cccc(/C=N/NC(=O)c2[nH]c(C)c(C(=O)N/N=C/c3cccc(OC)c3O)c2C)c1O was read as aSyn UTR inh 49, KLF5 inhibitor 21, APP transl inh 11, IEC-6 cytotox -7, BaF3 tox 5, Ba/F3 V617F tox 42*, BaF3 parental 2 12 and JAK2V617F conf 70*.
Screening O=C(c1ccc([N+](=O)[O-])o1)N1CCc2ccccc2C1 returned aSyn UTR inh -103, KLF5 inhibitor -26, IEC-6 cytotox -1, BaF3 tox -1 and Ba/F3 V617F tox -1.
`CCOc1ccc(C(C)NC(=O)c2cc(=O)[nH]c3ccccc23)cc1OCC` (configuration not stated) gave aSyn UTR inh 19, KLF5 inhibitor -32 and IEC-6 cytotox 1.
Screening O=C(CSc1nnnn1-c1ccc(F)cc1)c1ccc(O)c(O)c1 returned aSyn UTR inh -39, KLF5 inhibitor 6, APP transl inh 15, IEC-6 cytotox 8, BaF3 tox -11, Ba/F3 V617F tox 32*, BaF3 parental 2 3 and JAK2V617F conf 80*.
Screening C=CCSc1nc2sc(C)c(C)c2c(=O)n1CC=C returned aSyn UTR inh -19, KLF5 inhibitor -9, APP transl inh 11, IEC-6 cytotox -3, BaF3 tox 0 and Ba/F3 V617F tox -5.
Cc1ccc(NC2=C/C(=N/S(=O)(=O)c3cccs3)c3ccccc3C2=O)cc1C was read as aSyn UTR inh -155, KLF5 inhibitor -19, APP transl inh -40, IEC-6 cytotox -3, BaF3 tox 3 and Ba/F3 V617F tox 3.
Cc1ccc(C(=O)NC2CCCc3c2cnn3-c2ccc(F)cc2F)cn1 (configuration not stated) was read as aSyn UTR inh -5, KLF5 inhibitor 48 and IEC-6 cytotox 14.
`CCCn1c(CC)nc([N+](=O)[O-])c1S(=O)(=O)c1ccccc1` gave aSyn UTR inh -14, KLF5 inhibitor 3, APP transl inh 14, IEC-6 cytotox 5, BaF3 tox 8, Ba/F3 V617F tox 49*, BaF3 parental 2 -2 and JAK2V617F conf 70*.
For COc1ccc(-n2cc(-c3ccc(Br)cc3)[nH]c2=S)cc1 the results were aSyn UTR inh -138, KLF5 inhibitor -25, APP transl inh -15, IEC-6 cytotox -6, BaF3 tox 5 and Ba/F3 V617F tox -3.
`CNC(=O)c1nnsc1S(=O)(=O)c1ccc(Cl)cc1` gave aSyn UTR inh -26, KLF5 inhibitor 16, APP transl inh 95*, IEC-6 cytotox 48*, BaF3 tox 8, Ba/F3 V617F tox 91*, BaF3 parental 2 68* and JAK2V617F conf 98*.
`CCOc1cc(C#N)c(NC(=O)c2ccco2)cc1OCC` gave aSyn UTR inh 0, KLF5 inhibitor 23, APP transl inh -12, IEC-6 cytotox 21, BaF3 tox 15, Ba/F3 V617F tox 39*, BaF3 parental 2 17 and JAK2V617F conf 24*.
Screening Nc1nc(CCl)nc(Nc2ccc3ccccc3c2)n1 returned aSyn UTR inh 23, KLF5 inhibitor -59, IEC-6 cytotox 47*, BaF3 tox 24, Ba/F3 V617F tox 100*, BaF3 parental 2 9 and JAK2V617F conf 99*.
Screening Nc1ccc2nc(-c3cc(Cl)c(N)c(Cl)c3)[nH]c2c1 returned aSyn UTR inh -279, KLF5 inhibitor -90, APP transl inh -44, IEC-6 cytotox 6, BaF3 tox 20, Ba/F3 V617F tox 24*, BaF3 parental 2 31* and JAK2V617F conf 53*.
For Cc1nc2c(-c3ccc(F)cc3)c(C)nn2c(C)c1CCC(=O)Nc1ccccc1F the results were aSyn UTR inh 5, KLF5 inhibitor -36, IEC-6 cytotox 0, BaF3 tox -1, Ba/F3 V617F tox 79*, BaF3 parental 2 -4 and JAK2V617F conf 2.
COc1ccc(Nc2nc(N)nc(CCl)n2)cc1 was read as aSyn UTR inh -38, KLF5 inhibitor -24, IEC-6 cytotox 6, BaF3 tox -1, Ba/F3 V617F tox 45*, BaF3 parental 2 -1 and JAK2V617F conf 65*.
`Cc1ccc(-c2[nH]c3cc(C(N)=O)ccc3c(=O)c2O)cc1` gave aSyn UTR inh -21.
